ELG1 genotoxic – inducers of genotoxicity in HEK293T ELG1-luciferase cells; HEK293T ELG1-luciferase reporter, luminescence, 16 h; AID 504466; Potency, µM (highest dose often 46 µM), inactives show at the top dose activity change, positive = activation, hits mostly activators; actives 1.3% (n = 330,000); also: % of control where 0% means no effect; nearly all actives have a fitted effect of over 60% in size
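HEK293T cells expressing luciferase-tagged ELG1 were treated with compound or DMSO for 16 hr at 37°C. Luciferase activity was then read after 30 min with ONE-Glo at room temperature; rising signal flags genetic stress.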
SMN2 splice enh – SMN2 splice variant enhancement | HEK293 SMN2-luciferase splicing reporter, luminescence, 30-36 h | Potency, µM (top dose mostly 46.1 µM), for the others: at the highest dose activity change, positive = activation, hits mostly activators | AID 1458 | actives 2.8% (n = 210,000); also: % of control where 0% means no effect; nearly all actives have a fitted effect of over 55% in size
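HEK293 cells carry an SMN2 […]–luciferase reporter in which exon 7 inclusion puts luciferase in frame. Cells were plated 10-12 h before compound addition, then incubated 30-36 h at 37C. ONE-Glo luminescence was read; sodium butyrate at 4.5 mM final served as control.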
NPC1 promoter act – activators of NPC1 promoter. Huh7 NPC1 promoter luciferase reporter, 24 h. Potency, µM (highest dose often 9.22 µM), inactives show at the highest dose activation, most hits filed as activators. actives 2.4% (n = 320,000); also: % of control where 0% means no effect; nearly all actives have a fitted effect of over 60% in size
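In 1536-well qHTS, Huh7 cells harboring an NPC1 promoter–luciferase construct received compound for 24 h; activation was quantified by luminescence following luciferase reagent addition.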
FLuc counter – inhibits or activates purified firefly luciferase, miR-21 counter-screen. P08659. purified FLuc, Km substrates, luminescence inhibition. Potency, µM (highest dose often 57.5 µM), for the others: at the top dose activity change, negative = inhibition, usual class: inhibitors. actives 6.9% (n = 360,000);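 also: plate controls were vehicle for no effect and reference inhibitor for full effect; nearly all actives have a fitted effect of over 55% in size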
Target sequence (P08659 whole entry, looked up): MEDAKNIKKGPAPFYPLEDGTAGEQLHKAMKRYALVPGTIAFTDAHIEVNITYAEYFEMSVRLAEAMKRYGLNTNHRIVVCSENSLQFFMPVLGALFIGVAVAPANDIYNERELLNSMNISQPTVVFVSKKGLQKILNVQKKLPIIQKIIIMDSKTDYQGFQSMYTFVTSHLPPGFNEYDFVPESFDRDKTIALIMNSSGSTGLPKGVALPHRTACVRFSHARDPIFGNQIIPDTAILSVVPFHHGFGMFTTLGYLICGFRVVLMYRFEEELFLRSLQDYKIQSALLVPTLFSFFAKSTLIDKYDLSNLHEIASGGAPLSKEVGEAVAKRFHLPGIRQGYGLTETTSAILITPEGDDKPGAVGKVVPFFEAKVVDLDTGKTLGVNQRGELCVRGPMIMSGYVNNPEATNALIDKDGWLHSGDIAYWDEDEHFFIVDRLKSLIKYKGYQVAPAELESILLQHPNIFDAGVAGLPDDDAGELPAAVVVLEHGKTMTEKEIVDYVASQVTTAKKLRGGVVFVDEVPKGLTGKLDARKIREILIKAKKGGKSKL
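Purified P. pyralis luciferase (10nM final) with 10uM D-luciferin and 10uM ATP (Km levels) in 50mM Tris acetate pH 7.5, 10mM Mg acetate, 0.01% Tween-20, 0.05% BSA; qHTS 6-point titration, ~60 µM downward; luminescence read.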
ELG1 repair inh – inhibitors of ELG1-dependent DNA repair in HEK293T cells; actives 2.3% (n = 330,000); HEK293T ELG1-luciferase reporter, luminescence, 16 h; DNA damage induced by 5-fluorouridine; Potency, µM (series often up to 46.1 µM), for the others: at the top dose activity change, negative = inhibition, actives largely listed as inhibitors; AID 504467; also: % is scaled to controls: 0 for no effect and ±100 for the full control effect; nearly all actives have a fitted effect of over 55% in size
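Cells (2,000 per well) received 5-fluorouridine plus test compound or DMSO and were incubated 16 hr at 37 °C, 5% CO2. Luciferase activity was read by luminescence 30 min after ONE-Glo addition; signal suppression marked inhibition of damage-induced ELG1 function.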
Rab9 promoter act – activators of Rab9 promoter | Huh7 Rab9 promoter-luciferase reporter, luminescence, 24 h | Potency, µM (series often up to 9.22 µM), inactives show at the top dose activation, negative = inhibition, most hits filed as activators | actives 2.8% (n = 320,000); also: % of control where 0% means no effect; nearly all actives have a fitted effect of over 60% in size
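Luminescence from Amplite-detected luciferase (10 minutes, ambient) reports Rab9 promoter activation. Before that, stable Rab9-luciferase Huh7 cells (1500/well, reduced-serum OP-MEM I plus 10% FBS) were exposed to compound for 24 hours at 37C.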
* marks the source's active call; other numbers are inactive results; ? = inconclusive; . = no result shown; [ ] = dose if it differs, or a comment. An excerpt weighted towards active compounds, which were near 9.3% of everything screened. Calls follow the shape of the dose curve; as a rule, active = well fitted curve in the direction sought with a large enough effect; inconclusive = small, poorly fitted or top-dose-only effect, or another doubt; inactive = no such curve, though single readings can be large; an effect the other way counts as inactive or inconclusive. Potency is read from the fitted curve at half-maximal effect.

SMILES	ELG1 genotoxic	SMN2 splice enh	NPC1 promoter act	FLuc counter	ELG1 repair inh	Rab9 promoter act
O=C(Nc1ccc(Cl)c([N+](=O)[O-])c1)c1ccc2c(c1)OCCO2	?	.	?	6.01µM*	?	0.891µM*
O=C(CSc1n[nH]c(-c2ccccc2)n1)N1CCN(c2ccc(F)cc2)CC1	.	.	.	-15.1%	.	.
O=C(Nc1ccccc1C(=O)O)c1cccc(NC(=O)c2ccc(Br)o2)c1	1.1%	3.7%	-2.1%	19µM*	2.4%	2.3%
COc1ccc(CCNC(=O)c2ccc(Cl)c(S(=O)(=O)N(C)c3ccccc3)c2)cc1	-5.1%	0.3%[1.84 µM]	1.0%	4.5%	16.4µM*	15.2%
CCCOc1ccc(C2Nc3cccc4cccc(c34)N2)cc1	3.9%	.	20.3%	10.7µM*	?	4.4%
O=C(/C=C1\NC2(CCCC2)Cc2ccccc21)C(=O)N/N=C/c1ccc(O)c(O)c1	-15.4%	.	-22.9%	-19.5%	23.1µM*	10.0%
O=C(Nc1nc(-c2cccc(Br)c2)cs1)Oc1ccccc1	10.5%	-10.5%	20.9%	-1.8%	0.0%	20.2%
Nc1nc(SCC(=O)N2CCCc3ccccc32)[nH]c(=O)c1-c1ccccc1	1.0%	?	0.4%	?	?	-0.8%
COc1ccc(NC(=O)c2cc(-c3ccco3)on2)cc1	-5.8%	?	-0.6%	?	?	18.3%
O=C1C(Cl)=C(NC(=O)c2ccccc2)C(=O)C(Cl)=C1NC(=O)c1ccccc1	2.5%	.	-8.8%	?	-4.0%	-10.2%
Cc1ccc(S(=O)(=O)N2CCN(C(=O)CSC3CCCC3)CC2)c(C)c1	-17.0%	-29.9%	0.2%	-1.6%	20.6µM*	-4.4%
c1ccc(-n2cnnc2SCc2cn3ccsc3n2)cc1	1.0%	-4.9%	-7.7%	2.7%	10.1%	-7.0%
C/C(=N\Nc1c(Cl)c(Cl)nc(C(=O)O)c1Cl)c1ccc(O)cc1	0.0%	.	0.1%	?	7.3%	0.3%
COc1ccccc1CNC(=O)Cc1csc(NC(=O)Nc2ccccc2OC)n1	-8.4%	.	-1.3%	6.4%	?	-1.1%
c1ccc(CN2CCC(Nc3ncnc4sccc34)CC2)cc1	-12.3%	-84.1%	-16.5%	4.5%	6.51µM*	-17.3%
Cc1ccc(CNS(=O)(=O)c2ccc3c(c2)n(C)c(=O)n3C)cc1	-1.7%	.	-11.2%	0.4%	8.2µM*	-5.8%
CCc1nnc(NC(=O)c2ccc3c(=O)n4c(nc3c2)CCCCC4)s1	5.9%	.	13.0%	26.9µM*	?	26.6%
CCCS(=O)(=O)N1CCCC(C(=O)N2CCN(c3ccccn3)CC2)C1 (stereo unspecified)	0.2%	-10.7%	-0.9%	-2.8%	?	3.3%
c1ccc(CCNc2ccnc3cc4ccccc4cc23)cc1	10.7%	-65.8%	-19.0%	-11.7%	?	-34.7%
CC(C)(C)OC(=O)NCCc1nnc(SCC(=O)Nc2cccc(Cl)c2)o1	-1.2%	-5.4%	-0.2%	?	-0.1%	-13.9%
CC(=O)NCCNC(=O)c1ccc(-n2c(C)ccc2C)cc1	23.1µM*	.	14.1%	-6.5%	?	?
Cc1cc(C)c(NC(=O)CSc2nccn2Cc2ccco2)c(C)c1	.	.	.	16.9µM*	.	.
COc1ccc(C2C(C(=O)NCc3cccnc3)c3ccccc3C(=O)N2C)cc1OC (stereo unspecified)	-2.6%	.	8.1%	1.4%	6.6%	0.2%
N/C(=N\OC(=O)CCC1CCCC1)c1cccc([N+](=O)[O-])c1	4.1%	.	0.9%	9.53µM*	?	1.1%
CCOc1ccc(NC(=O)c2sc3nc(C)nc(N4CCOCC4)c3c2C)cc1	-23.6%	.	-6.7%	-13.4%	13µM*	1.0%
SMILES	ELG1 genotoxic	SMN2 splice enh	NPC1 promoter act	FLuc counter	ELG1 repair inh	Rab9 promoter act
CC1(C)c2ccccc2N(CC(N)=O)C12C=Cc1ccccc1O2 (stereo unspecified)	-6.2%	.	-1.9%	3.5%	?	-0.6%
CNC(=O)c1sc(-c2ccc(Cl)cc2)nc1C	.	?	.	15.1µM*	.	.
COc1cccc(C(=O)Nc2cc(NC(=O)c3cccs3)ccc2C)c1OC	-14.4%	.	-1.9%	21.3µM*	16.4µM*	3.5%
O=C(CN(C(=O)CCC(=O)Nc1ccccn1)c1cccc(F)c1)NCc1ccc2c(c1)OCO2	-12.2%	.	-0.5%	0.4%	-13.3%	-3.4%
CCc1ccc(/C=N\NC(=O)c2ccc(Br)o2)s1	?	11.2µM*	3.55µM*	10.7µM*	?	2.82µM*
S=C(NCCc1ccccc1)N1CCN(C(=S)NCCc2ccccc2)CC1	-3.6%	.	-1.7%	-6.0%	?	-1.0%
O=C(O)c1cc2c(ccc3ccccc32)o1	1.9%	.	1.1%	16.9µM*	?	5.2%
Cc1cc(-c2n[nH]c(=S)n2/N=C/c2c[nH]c3ccccc23)n[nH]1	-0.2%	.	-3.4%	2.9%	-3.4%	11.1%
CCOC(=O)C(=O)Nc1cc(Cl)ccc1C	0.0%	-1.0%	-0.3%	2.2%	3.0%	-5.1%
O=c1ccc(S(=O)(=O)N2CCCC2)cn1Cc1ccc(F)cc1	0.5%	.	-0.9%	0.8%	1.1%	1.0%
COc1ccc(C(=O)Cc2nnc(C)s2)cc1	?	?	?	19µM*	?	?
